This passage reports growth results from PubChem BioAssay (NCI).

This is part of a sample that, as a whole, favours compounds with a hit. Of some 83,000 tested, about 20% had one in any assay.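 Each cell line was grown in a 96-well plate and treated with one concentration of compound for 48 hours. Values below 10 were considered active.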 A number with no mark means an inactive call. The source made the active and inactive calls.

This experiment concerns HL-60(TB) leukemia. Description: NCI-60 one-dose screen, 48 h (100 = growth as untreated, 0 = no growth, -100 = all killed). The conditions noted are these: 10 µM unless noted.
For `COc1cc(C(=O)n2nc(NCCCc3ccccc3)c3cc(N)ccc32)cc(OC)c1OC`, the growth was 69.5%.

Regarding `CCCCC(=O)Nc1ncc(Cc2ccccc2Cl)s1`, the growth was -7.94% (active).

As to `Oc1ccc(Cc2ccc(O)c(C3CC(c4ccc(Cl)cc4)=NN3)c2)cc1C1CC(c2ccc(Cl)cc2)=NN1` (stereo not given), the growth was -23.6% (active).

Turning to `Cc1nn(-c2cc(NC3CCC(O)CC3)c3c(=O)[nH]c(CCC(F)(F)F)cc3c2)c2c1C(=O)CC(C)(C)C2` (stereo not given), the growth is 28%.

For the compound `c1ccc(N(c2ccccc2)c2ccccc2)cc1`, the growth is 94.2%.

Take `Cc1nc2sc(C(=O)Nc3cccc(Cl)c3C)c(N)c2cc1C(C)O` (stereo not given): the growth is -18.7% (active).

For the compound `COc1cccc(-c2nc3cc(NC(=O)c4ccc(Cl)c(C#N)c4)ccc3o2)c1`, the growth is 100%.

As for `Cc1cc2nc(C(Cl)Cl)nc(-c3ccccc3)n2n1`, the growth is -14.1% (active).

For the compound `CCCCC(CCCC)(S(=O)(=O)CC)S(=O)(=O)CC`, the growth was 94.7%.

Turning to `CC(C)C[C@@H](NC(=O)[C@@H](Cc1ccccc1)NC(=O)c1cnccn1)B1O[C@H]2[C@H](O)[C@@H](C(=O)NCCCC[C@@H]3NC(=O)[C@@H](Cc4ccccc4)NC(=O)[C@H](CC(=O)O)NC(=O)CNC(=O)[C@H](CCCN=C(N)N)NC3=O)O[C@@H](CN)[C@H]2O1`, the growth was -1.86% (active).

In the case of `Cc1ccc(C(=O)Nc2ccccc2N)cc1`, the growth was -19.5% (active).

Turning to `Cn1cc(-c2noc(-c3cn(C)c4ncc(F)cc34)n2)c2cc(Cl)ccc21`, the growth was 82.6%.

Turning to `Cc1sc2c(c1C)c(=O)nc1c(-c3nc(-c4ccccc4)cs3)n[nH]n12`, the growth was 94.1%.

For the compound `COc1ccc(-c2nc([C@@H](C)Sc3nc(N)cc(N)n3)c(C)s2)cc1OCCN1CCOCC1`, the growth is 105%.

`COc1ccc(Nc2nccc(N3CCN(c4c5ccc(Cl)cc5nc5ccc(OC)cc45)CC3)n2)cc1`: the growth was 15.4%.

In the case of `O=C(Nc1ccccn1)[C@H](O)[C@@H](O)C(=O)N1CCOCC1`, the growth was 116%.

As for `O=C1C=CC(=O)N1CCCCCCCCCCN1C(=O)C=CC1=O`, the growth is 12.2%.

Consider `COc1ccc(N2CCN(c3nc(-c4cc(OC)c(OC)c(OC)c4)nc4ccccc34)CC2)cc1`, for which the growth was 44.4%.

As to `O=c1cc(-c2ccccc2)[nH]c2ccccc12`, the growth is 45%.

Consider `CC1(C)OC2=C(CC1Br)C(=O)C(=O)c1ccccc12` (stereo not given), for which the growth was -8.14% (active).

On to `CC1(C)C=CC[C@]2(C)[C@H]3CC[C@@H]4[C@H]5[C@H](C(=O)/C=C/c6cccnc6)CC[C@]5(CO)CC[C@@]4(C)[C@]3(C)CC[C@@H]12`, for which the growth is -29.2% (active).

Take `N=c1ccn2c(n1)OC1C(O)C(CO)OC12` (stereo not given): the growth is 106%.

With `COc1ccc(C(=O)Cn2cnc3c(Nc4cc(C(=O)Nc5ccc(N6CCN(CCO)CC6)cc5)ccc4C)ncnc32)cc1`, the growth was 83.6%.

`CCc1c2c(nc3ccc(OC(=O)OCc4ccc(B5OC(C)(C)C(C)(C)O5)cc4)cc13)-c1cc3c(c(=O)n1C2)COC(=O)[C@]3(O)CC`: the growth is 12%.

Turning to `c1ccc2c(c1)Sc1ccccc1S2`, the growth is 107%.

As to `Nc1nc(I)c2ncn(C3OC(CO)C(O)C3O)c2n1` (stereo not given), the growth was 99.4%.

Take `O=S(=O)(NCCCNc1nccc(-c2c(-c3cccc(F)c3)nc3sccn23)n1)c1cccc2ccccc12`: the growth is 53.9%.

Turning to `Nc1c(C(=O)NC2CCCCC2)sc2nc3c(cc12)C(=O)CCC3`, the growth was 95.2%.

In the case of `CCCCC(=O)Nc1nc2ccc(SCCC)cc2s1`, the growth was 19.5%.

On to `c1ccc(CCn2nnc3c(Nc4ccc(N5CCOCC5)cc4)ncnc32)cc1`, for which the growth is 96.7%.

`O=C(NNc1nc2cc(F)ccc2n2c(CN3CCOCC3)ccc12)c1ccccc1`: the growth was -1.51% (active).

Take `C[N+]1=C(/C=C\C=C\c2ccccc2)C(C)(C)c2ccccc21`: the growth was -22.2% (active).

As for `CCCCC1COc2cccc3c2N1C=C/C3=C\C(=O)N(C)c1cccc(Cl)c1` (stereo not given), the growth was 98.7%.

As for `CCN(CC)CCCOCCCNc1cc(OC)cc2cccnc12`, the growth is 107%.

On to `Cc1ccc(-c2nc(N3CCN(CC(=O)Nc4ccc(Cl)cc4)CC3)c3ccccc3n2)cc1`, for which the growth is 99.8%.

With `N=c1c2c(-c3ccccc3)c(-c3ccccc3)oc2ncn1NC(=O)c1cccnc1`, the growth is 99.7%.

With `COc1ccc(C(=O)/C=C/c2ccccn2)c(O)c1`, the growth is 23.4%.

Consider `CC(C)CCSc1nc(Nc2ccccc2)c(C#N)c(-c2ccccc2)n1`, for which the growth is 76.5%.

For `COc1ccc(-c2ccc3cc(C(=O)Nc4ccc(O)c(C(=O)/C=C/c5cc(OC)c(OC)c(OC)c5)c4)ccc3c2)cc1`, the growth was 95.5%.

In the case of `CN(C)CCC1(c2ccccc2)CCN(C)C1=O` (stereo not given), the growth is 109%.
